Source: PubChem (National Center for Advancing Translational Sciences (NCATS))
BAZ2B block = qHTS Assay for Inhibitors of BAZ2B | Bromodomain adjacent to zinc finger domain protein 2B (Homo sapiens), Q9UIF8 | AlphaScreen BAZ2B-H3K14Ac peptide displacement | Potency, µM (doses to about 114 µM), for inactives: top-dose activity change, negative = inhibition, hits mostly inhibitors | 4.4% of 360,000 active | AID 504333, 2011; further: potency means the concentration at half of the fitted maximal effect; on the % scale 0 is the no-effect control and ±100 the full control effect; nearly all actives have a fitted effect of over 60% in size
Target sequence (Q9UIF8 whole entry, looked up, the tested form may be a part): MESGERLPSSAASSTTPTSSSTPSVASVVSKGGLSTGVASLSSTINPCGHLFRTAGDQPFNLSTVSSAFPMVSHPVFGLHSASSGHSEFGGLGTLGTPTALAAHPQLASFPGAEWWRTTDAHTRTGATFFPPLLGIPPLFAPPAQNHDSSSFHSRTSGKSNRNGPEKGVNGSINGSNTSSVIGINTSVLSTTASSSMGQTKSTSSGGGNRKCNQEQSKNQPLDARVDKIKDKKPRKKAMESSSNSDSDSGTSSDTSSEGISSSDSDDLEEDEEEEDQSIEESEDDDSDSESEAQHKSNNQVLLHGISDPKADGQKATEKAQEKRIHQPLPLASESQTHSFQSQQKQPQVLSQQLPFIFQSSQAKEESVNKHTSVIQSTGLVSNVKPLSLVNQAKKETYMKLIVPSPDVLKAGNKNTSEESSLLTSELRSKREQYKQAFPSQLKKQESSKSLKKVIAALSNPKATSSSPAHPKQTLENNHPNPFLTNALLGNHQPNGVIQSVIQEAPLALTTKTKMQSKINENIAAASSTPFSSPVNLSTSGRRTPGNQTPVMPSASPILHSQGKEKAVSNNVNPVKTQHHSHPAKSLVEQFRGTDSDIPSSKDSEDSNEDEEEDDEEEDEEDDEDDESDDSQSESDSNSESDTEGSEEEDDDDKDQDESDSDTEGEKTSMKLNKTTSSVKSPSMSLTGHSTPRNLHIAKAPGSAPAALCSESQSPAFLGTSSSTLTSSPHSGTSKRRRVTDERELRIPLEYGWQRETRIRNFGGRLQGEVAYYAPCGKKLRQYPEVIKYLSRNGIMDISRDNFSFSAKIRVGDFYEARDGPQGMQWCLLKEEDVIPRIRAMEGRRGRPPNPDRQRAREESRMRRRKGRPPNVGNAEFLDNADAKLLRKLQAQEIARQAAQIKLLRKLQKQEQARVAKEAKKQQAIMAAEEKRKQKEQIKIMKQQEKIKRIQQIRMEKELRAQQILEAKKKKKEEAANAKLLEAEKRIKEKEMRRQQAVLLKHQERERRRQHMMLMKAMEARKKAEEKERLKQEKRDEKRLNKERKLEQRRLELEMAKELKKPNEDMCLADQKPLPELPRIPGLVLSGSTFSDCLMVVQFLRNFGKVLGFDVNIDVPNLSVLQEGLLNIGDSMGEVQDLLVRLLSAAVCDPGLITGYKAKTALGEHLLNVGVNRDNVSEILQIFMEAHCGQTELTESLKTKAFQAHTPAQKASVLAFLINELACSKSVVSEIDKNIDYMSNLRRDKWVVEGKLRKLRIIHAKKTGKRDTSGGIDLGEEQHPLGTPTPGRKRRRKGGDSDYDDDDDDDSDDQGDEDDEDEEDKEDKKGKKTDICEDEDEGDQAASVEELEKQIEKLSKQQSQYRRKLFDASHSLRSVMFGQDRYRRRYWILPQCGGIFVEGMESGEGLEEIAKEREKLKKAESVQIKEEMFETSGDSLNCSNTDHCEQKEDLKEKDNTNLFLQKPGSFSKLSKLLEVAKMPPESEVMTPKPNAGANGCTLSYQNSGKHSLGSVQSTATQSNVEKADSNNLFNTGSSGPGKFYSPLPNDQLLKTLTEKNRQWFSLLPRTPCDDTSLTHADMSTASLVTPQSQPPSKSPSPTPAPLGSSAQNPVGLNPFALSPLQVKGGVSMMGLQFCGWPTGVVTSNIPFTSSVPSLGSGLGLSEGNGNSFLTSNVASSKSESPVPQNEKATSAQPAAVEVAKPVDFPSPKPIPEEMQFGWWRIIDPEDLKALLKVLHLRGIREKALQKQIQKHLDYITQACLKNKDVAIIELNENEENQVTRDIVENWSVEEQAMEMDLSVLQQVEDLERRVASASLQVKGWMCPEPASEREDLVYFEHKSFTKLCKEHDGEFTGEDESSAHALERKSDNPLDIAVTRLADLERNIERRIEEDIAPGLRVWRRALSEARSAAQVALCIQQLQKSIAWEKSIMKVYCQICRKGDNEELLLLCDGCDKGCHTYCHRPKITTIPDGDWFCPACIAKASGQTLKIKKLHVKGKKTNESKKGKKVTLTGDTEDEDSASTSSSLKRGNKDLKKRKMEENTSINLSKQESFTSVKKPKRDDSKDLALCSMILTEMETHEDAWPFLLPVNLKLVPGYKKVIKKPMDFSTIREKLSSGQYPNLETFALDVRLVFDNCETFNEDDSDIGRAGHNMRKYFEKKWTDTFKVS
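Complex of BAZ2B and biotin-H3K14Ac (50 nM apiece) forms over 30 min at RT, then faces library compounds up to 110 uM for another 30 min; AlphaScreen beads added, 20 min dark incubation, luminescence read.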
G9a block = qHTS Assay for Inhibitors of Histone Lysine Methyltransferase G9a; G9a H3K9 monomethylation, AlphaScreen, 2 h; Potency, µM (highest dose often 102 µM), for the others: top-dose activity, negative = inhibition, hits mostly inhibitors; 8.8% of 350,000 active; further: potency means the concentration at half of the fitted maximal effect; on the % scale 0 is the no-effect control and ±100 the full control effect; nearly all actives have a fitted effect of over 75% in size
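AlphaScreen read-out: biotin-H3K9 peptide (500 nM) methylation by 20 nM enzyme with 20 uM SAM, 2 h at room temperature after 15 min compound preincubation; anti-monomethyl H3K9 antibody plus donor/acceptor beads, 10 min dark.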
JMJD2A Tudor = qHTS Assay for Inhibitors of JMJD2A-Tudor Domain; Lysine-specific demethylase 4A (Homo sapiens), O75164; AlphaScreen JMJD2A-Tudor / H3K4me3 peptide binding; Potency, µM (doses to about 114 µM), for inactives: top-dose activity change, negative = inhibition, hits mostly inhibitors; 4.4% of 390,000 active; AID 504339, 2011; further: potency means the concentration at half of the fitted maximal effect; on the % scale 0 is the no-effect control and ±100 the full control effect; nearly all actives have a fitted effect of over 50% in size
PI5P4K alpha inh = qHTS for Inhibitors of phosphatidylinositol 5-phosphate 4-kinase (PI5P4K); PI5P4Kalpha enzyme, ADP-Glo luminescence, 60 min; stronger effect = lower value; AID 652105, 2013; 1.2% of 330,000 active; Phosphatidylinositol 5-phosphate 4-kinase type-2 alpha (Homo sapiens), P48426; max response, %; active means max response of -50% or lower; inconclusive means between -30% and -50%; inactive means -30% or higher; further: value at the top dose of about 77 µM; on the % scale 0 is the no-effect control and ±100 the full control effect
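Quantitative HTS of the MLSMR library against PI5P4Kalpha with substrate. ATP added last at 5 microM final; room temperature, 60 minutes. Remaining ATP depleted, ADP converted and read as luminescence.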
HP1b chromo inh = HTS for Inhibitors of HP1-beta Chromodomain Interactions with Methylated Histone Tails. AlphaScreen HP1-beta / biotin-H3K9me3 peptide binding. Potency, µM (series often up to 114 µM), without a hit: at the top dose activity change, negative = inhibition, hits mostly inhibitors. 0.56% of 390,000 active. AID 540317, 2011; further: potency means the concentration at half of the fitted maximal effect; nearly all actives have a fitted effect of over 70% in size
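HP1-beta protein (50 nM final) preincubated 30 min at room temperature with biotinylated H3(1-18)K9me3 peptide (50 nM) in PBS pH 7.4, 0.01% Tween-20, then compound added for 30 min. AlphaScreen streptavidin donor/nickel chelate acceptor beads (10 ug/mL final), 30 min dark, luminescence read.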
PLK1 PBD inh = qHTS for Inhibitors of PLK1-PDB (polo-like kinase 1 - polo-box domain): Primary Screen; Serine/threonine-protein kinase PLK1 (Homo sapiens), P53350; Plk1 PBD binding of FITC phosphopeptide, fluorescence polarization; 2.8% of 360,000 active; Potency, µM, without a hit: max response, negative = inhibition, actives largely listed as inhibitors; AID 720504, 2013; further: potency means the concentration at half of the fitted maximal effect; series mostly up to about 57 µM; on the % scale 0 is the no-effect control and ±100 the full control effect; nearly all actives have a fitted effect of over 65% in size
Starred values were filed as active, the others as inactive; u = inconclusive; x = no result given; ! = repeats disagree; [ ] = another dose, or the depositor's remark. Only some compounds are listed: those with a hit (about 12% of all), similar ones and a draw of the others. Unless noted, the call rests on the fitted dose curve; in most records, active means well fitted curve in the direction sought with a large enough effect; inconclusive means small, poorly fitted or top-dose-only effect, or another doubt; inactive means no such curve, though single readings can be large; an effect the other way counts as inactive or inconclusive.

SMILES	BAZ2B block	G9a block	JMJD2A Tudor	PI5P4K alpha inh	HP1b chromo inh	PLK1 PBD inh
NC(=O)c1c(NC(NC(=O)c2ccco2)C(=O)c2ccc(Cl)cc2)sc2c1CCCC2 (stereo unspecified)	u	25.1µM*	u	x	-10.1%	u
CCOc1ccc(-c2nnc(SCC(=O)c3ccc(Br)cc3)n2-c2ccccc2)cc1	-24.4%	u	-4.1%	x	32.8%	x
Cc1cc2nc(SCCOC(=O)Nc3ccc(Cl)cc3)nc(C)c2cc1C	-38.5%	2µM*	-15.8%	-1.9	21.6%	-7.1%
N#Cc1cnc(NCc2ccc(Cl)cc2Cl)nc1	-0.6%	19.8%	-7.0%	2.5	25.9%	-6.3%
CCCCOc1ccccc1C(=O)Nc1nonc1-c1ccccc1	23.4%	83.9%[59 µM]	25.8%	x	83.6%	x
Cc1ccc(NC(=O)c2cc(S(=O)(=O)N3CCCCC3)ccc2N2CCOCC2)c(C)c1	x	x	x	0.7	x	-17.4%
Cc1ccc(CS(=O)(=O)c2ncc(Cl)c(C(=O)Nc3ccc(OC(F)F)cc3)n2)cc1	-29.3%	x	u	-9.6	-21.8%[57 µM]	21.2µM*
CCC(=O)Nc1ccc(N2CCN(Cc3ccccc3)CC2)cc1	-5.8%	50.1µM*	-16.0%[11.4 µM]	0.4	26.4%	-20.2%
CCn1nnnc1SCC(=O)Nc1cc(OC)cc(OC)c1	14.0%	8.5%	u	u	-17.7%	3.36µM*
Cc1cc(C(=O)NN=C2CCCCC2)c2ccccc2n1	-6.3%	18.5%[59 µM]	7.0%	-3.3	36.8%	-0.6%
COCCNCCCCOc1ccc(Br)cc1C	50.1µM*	5.62µM*	1.12µM*	1.4	u	-17.3%
O=C(C1CCN(S(=O)(=O)c2cccc3cccnc23)CC1)N1CCN(C2CCCCC2)CC1	-3.1%	35.5µM*	-26.9%	4.8	38.1%	-12.0%
Cc1cc(C)c(NC(=O)C(C)n2nnc3sc(-c4ccccc4)cc3c2=O)c(C)c1 (stereo unspecified)	u	10µM*	u	x	33.5%	x
c1ccc(CNc2nc3c(-c4ccccc4)nnn3c3ccccc23)cc1	4.8%	u	-6.6%	x	30.3%	x
CC(=O)C(Sc1ccc2nnc(-c3ccc(F)cc3)n2n1)C(C)=O	u	17.8µM*	u	-12.9	43.6%	-8.5%
COc1cc(F)c(S(=O)(=O)N2CCCN(S(=O)(=O)c3ccc(NC(C)=O)cc3)CC2)c(F)c1	x	x	-27.2%	x	x	x
COc1ccc(Cc2noc(CN(C)CCc3ccccc3)n2)cc1OC	-11.6%	x	-7.6%	1.1	18.6%	-11.7%
COc1ccc(CC(=O)Nc2ccc(OC)nc2)cc1	x	-2.2%	-12.4%	0.1	16.1%	2.5%
O=C(O)CN1CCN(c2ncc(C(F)(F)F)cc2Cl)CC1	-12.4%	50.1µM*	-28.0%	-0.3	9.0%	-11.8%
CC(=O)N1CCC2(CC1)CN(c1ccccn1)C2	x	44.0%[12.7 µM]	x	x	x	x
Cc1nn(CCc2n[nH]c(=S)n2C2CCCCC2)c(C)c1Br	-6.7%[57.1 µM]	2.51µM*	79.4µM*	x	34.7%	-5.1%
CCOc1cc(CNCc2ccc(C(=O)O)cc2)ccc1OC	-35.6%	x	1.5%[11.4 µM]	9.6	60.7%	-15.3%
CCCN(CCO)Cc1cccc(Br)c1	50.1µM*	u	4.47µM*	x	u	-1.2%
COc1cccc(-c2cc(C(F)(F)F)n3ncc(C(=O)OC(C)C)c3n2)c1	8.7%	6.9%[59 µM]	6.2%	x	41.8%	x
CC(=O)N1CCN(c2ccc(NC(=O)c3cccc(C)c3)cc2)CC1	-5.3%	x	-6.8%	-0.1	5.6%	-3.0%
SMILES	BAZ2B block	G9a block	JMJD2A Tudor	PI5P4K alpha inh	HP1b chromo inh	PLK1 PBD inh
O=C1O/C(=C/Br)CCC1c1cccc2ccccc12 (stereo unspecified)	x	26.7%[59 µM]	x	x	x	x
COc1ccc(-c2csc(NS(=O)(=O)c3ccc([N+](=O)[O-])cc3)n2)cc1	35.5µM*	u	u	-8.4	-20.6%	u
COc1ccccc1-c1cc2nc(C)c(CCC(=O)NCc3ccco3)c(C)n2n1	-8.8%	50.1µM*	u	-9.7	13.0%	-17.2%
O=C(NC(=S)Nc1ccc(N2CCOCC2)cc1)c1ccc(Cl)cc1	-0.3%	u	-10.6%	8.9	-12.1%	1.5%
O=c1/c(=C/c2ccc(O)cc2)sc2n1CCCN=2	5.5%	u	-1.6%	-19.7	19.3%	0.5%
CCOc1ccc(C(=O)Nc2cc(-c3nc4ccccc4[nH]3)ccc2Cl)cc1[N+](=O)[O-]	-10.6%	u	79.4µM*	-12.0	-0.4%	0.0%
Cc1ccc(CNC(=O)CCS(=O)(=O)c2ccc3c(c2)NC(=O)CO3)cc1	-20.1%	-3.1%	u	-12.6	20.0%	26.7µM*
Cc1c(C(=O)O)sc2nc3n(c(=O)c12)CCC3	u	39.8µM*	50.1µM*	u	29.0%	-22.7%
CC(Sc1nnc(NC2CC2)s1)C(=O)Nc1ccc(N2CCOCC2)cc1 (stereo unspecified)	-18.6%	44.7µM*	-1.4%	-4.4	16.1%	-0.8%
C#CCOCCOCCOCCNc1nc(N2CCN(C(=O)[C@H]([C@@H](C)CC)n3cc([C@@H](N)CC(C)C)nn3)CC2)nc(N2CCN(C(=O)[C@H](Cc3ccc(O)cc3)n3cc([C@@H](N)C(C)CC)nn3)CC2)n1 (stereo partly specified)	79.4µM*	6.3%[12.7 µM]	u	2.2	12.3%	-13.8%
NCCC(=O)NCCc1cnc[nH]1	5.1%	-0.9%[59 µM]	u	-9.0	18.3%	-28.2%
CCOc1ccc(-n2cc(-c3ccccc3)c3c(=O)[nH]cnc32)cc1	u	44.7µM*	u	0.3	u	-3.7%
Cn1sc(NC(=O)c2ccccc2Cl)nc1=O	-1.1%	u	-14.6%	-18.6	-11.9%	29.9µM*
O=C(CCCc1ccccc1)NCc1cn2ccsc2n1	4.9%	u	-8.3%	1.2	55.5%	1.0%
COc1ccccc1-c1nn(CCC(=O)Nc2cccc(C(C)=O)c2)c2nc(C)cc(C)c12	-17.8%	-0.4%[59 µM]	-9.1%	x	27.0%	x
CC(=O)Nc1ccccc1OC1=N[S+](=O)([O-])c2ccccc21	x	x	-9.9%	x	x	x
Cc1cc(C(F)F)n2ncc(C(=O)O)c2n1	-1.6%	-33.9%[0.0925 µM]	-16.2%	x	33.4%	0.5%
Cc1cccc(-n2c(-c3ccco3)nc3c(cnn3-c3ccccc3C)c2=O)c1	x	u	u	x	-0.3%	x
CCN(CC)S(=O)(=O)c1ccc2c(c1)nc(CN(C)C(=O)Nc1ccc(C)c(F)c1)n2C	-18.4%	1.5%[12.7 µM]	-9.9%	x	24.7%	x
Cc1ccc(CN(Cc2ccco2)C(=O)COc2cccc(C)c2C)o1	9.3%	-3.0%[59 µM]	u	x	29.0%	x
